Holding throughout (format): functional
Test [1] concerns Plasmodium falciparum. The test is described as follows: GSK_TCMDC: Inhibition of Plasmodium falciparum 3D7 in whole red blood cells, using parasite LDH activity as an index of growth. Test compounds present at 2uM.
Test [2] deals with Plasmodium falciparum. Briefly: GSK_TCMDC: Inhibition of Plasmodium falciparum Dd2 in whole red blood cells, using parasite LDH activity as an index of growth. Test compounds present at 2uM.
A further test concerns HepG2. The test is described as follows: GSK_TCMDC: Percent inhibition of human HepG2 cell line. Test compounds present at 10uM.

With `CC(C)(C)c1ccc(NC(=O)c2cccc(CN3CCCN(Cc4cccc(O)c4)CC3)c2)cc1.O=C(O)C(F)(F)F`, the results for the Inhibition in the test on Plasmodium falciparum [1], in the test on Plasmodium falciparum [2] and with HepG2 were 100%, 69% and 97%, respectively.
Consider `CCOc1c(Br)cc(Br)cc1CNCCCCNc1nc2ccccc2[nH]1`, for which the Inhibition with Plasmodium falciparum [1] was determined as 100%; in the test on Plasmodium falciparum [2], 37%; with HepG2 it was 25%.
Taken in the same sequence, the figures for `CC(C)CNCc1ccc(OCc2cccc(COc3ccc(CNCC(C)C)cc3I)c2)c(I)c1.Cl` were 98%, 84% and 23%.
`Clc1cccc(C=NNc2nc(=Nc3ccccc3)[nH]c(=Nc3ccccc3)[nH]2)c1`: the Inhibition in the test with Plasmodium falciparum [1] was 92%; with Plasmodium falciparum [2], 15%; in the test with HepG2 it was 0%.
Taken in the same sequence, the figures for `COc1ccc2ncc(Cl)c([C@H](O)CN3CCC(NCc4cc5c(cn4)OCCO5)CC3)c2c1.Cl` were 100%, 100% and 10%.
Taken in the same sequence, the figures for `CCN1CCC(N(Cc2ccc(-c3ccc(C(F)(F)F)cc3)cc2)C(=O)Cn2c(SCc3ccc(F)cc3)nc(=O)c3c2CCC3)CC1.O=C(O)C(O)C(O)C(=O)O` were 90%, 96% and 46%.
`COc1cc(NC(=O)c2cccs2)c(C(=O)NCc2ccc(C)cc2)cc1OC`: the Inhibition in the test on Plasmodium falciparum [1] amounted to 93%; with Plasmodium falciparum [2], 88%; with HepG2, 3%.
Take `Clc1ccc(Nc2nc(Nc3ccc(Cl)c(Cl)c3)nc(Sc3nc4ccccc4[nH]3)n2)cc1Cl`: the Inhibition in the test with Plasmodium falciparum [1] amounted to 99%; with Plasmodium falciparum [2], 100%; in the test on HepG2, 10%.
With `CN(C)CCOc1cc(NC(=O)Nc2ccc(-c3ccncc3)c(C(F)(F)F)c2)ccc1Cl`, the results for the Inhibition with Plasmodium falciparum [1], in the test on Plasmodium falciparum [2] and in the test on HepG2 were 100%, 79% and 36%, respectively.
In the case of `NCCNc1ccc([N+](=O)[O-])cc1C(=O)Nc1cccc(Cl)c1`, the Inhibition in the test with Plasmodium falciparum [1] is 85%; in the test on Plasmodium falciparum [2] it was 7%; in the test on HepG2, 23%.
Take `Cc1cccc(C)c1CNc1nc(N2CCOCC2)cc2c(C)c(C)[nH]c12.Cl`: the figures for the Inhibition with Plasmodium falciparum [1], with Plasmodium falciparum [2] and in the test on HepG2 were 92%, 64% and 51%, respectively.
With `CCc1cn2c3c(cc(C(=O)N[C@@H](Cc4ccccc4)[C@H](O)CNCc4ccc(C)cc4)cc13)N(C)S(=O)(=O)CC2.O=CO`, the Inhibition with Plasmodium falciparum [1] worked out at 99%; in the test on Plasmodium falciparum [2], 98%; in the test with HepG2, 0%.
As to `C(=NN=c1cc(-c2ccccc2)[nH]c2ccccc12)c1cccnc1`, the Inhibition is listed as 87% in the test with Plasmodium falciparum [1], 13% with Plasmodium falciparum [2] and 23% with HepG2.
The corresponding values for `COc1ccc(C(=O)NCc2ccccc2-c2ccc(C(C)(C)C)cc2)cc1O` are 99%, 97% and 10%.
Consider `CC(C)(NCc1ccc(OC(F)(F)F)cc1)c1nc(-c2ccc(Cl)c(O)c2)c(-c2ccncc2)[nH]1.Cl`, for which the results for the Inhibition in the test with Plasmodium falciparum [1], in the test with Plasmodium falciparum [2] and in the test on HepG2 were 94%, 32% and 65%, respectively.
The corresponding values for `Cc1ccc(Oc2ccc(CNc3nc(Nc4cccc(F)c4)nc(Nc4cccc(F)c4)n3)cc2)cc1` are 86%, 0% and 0%.
For the compound `COc1cccc2c(NN=Cc3ccc(Cl)cc3)ccnc12`, the Inhibition was 99% with Plasmodium falciparum [1], 39% in the test with Plasmodium falciparum [2] and 26% in the test with HepG2.
The corresponding values for `Cc1cc(OCCCN2CCC(NS(=O)(=O)c3cccc(Br)c3)CC2)c2ccccc2n1` are 95%, 28% and 28%.
In the case of `Fc1cc(Cl)ccc1Nc1ccnc2cc(-c3scnc3CNCCN3CCOCC3)ccc12`, the figures for the Inhibition in the test on Plasmodium falciparum [1], in the test on Plasmodium falciparum [2] and with HepG2 were 99%, 84% and 0%, respectively.
Regarding `O=C(C=Cc1cn(-c2ccccc2)nc1-c1cccs1)N1CCN(c2ccncc2)CC1`, the results for the Inhibition in the test with Plasmodium falciparum [1], with Plasmodium falciparum [2] and in the test on HepG2 were 100%, 61% and 31%, respectively.
In the case of `Clc1ccc2c(NCc3ccccn3)ccnc2c1`, the Inhibition with Plasmodium falciparum [1] stood at 99%; in the test with Plasmodium falciparum [2] it was 99%; in the test on HepG2, 0%.
For the compound `O=C(Nc1ccc(Cl)c(Cl)c1)N1CCC(CNCc2cccc([N+](=O)[O-])c2)CC1.O=C(O)C(F)(F)F`, the Inhibition with Plasmodium falciparum [1] was determined as 98%; with Plasmodium falciparum [2] it was 6%; in the test on HepG2, 13%.
Turning to `CN(C)c1ccc(C=CC(=O)NC(=O)c2ccccc2O)cc1`, the results for the Inhibition in the test with Plasmodium falciparum [1], in the test with Plasmodium falciparum [2] and in the test with HepG2 were 92%, 97% and 6%, respectively.
Consider `O=C(Nc1ccc(Cl)cc1)Nc1cccc(-c2cccc(-c3nc4ccccc4[nH]3)c2)c1`, for which the Inhibition in the test on Plasmodium falciparum [1] was 100%; with Plasmodium falciparum [2], 56%; with HepG2 it was 70%.
As for `Cc1cccc2nc(-c3ccc(-c4cccc(NC(=O)CN5CCN(C)CC5)c4)s3)[nH]c12`, the Inhibition in the test with Plasmodium falciparum [1] was found to be 96%; in the test with Plasmodium falciparum [2], 51%; with HepG2, 7%.
Take `NC(=O)CCC(NC(=O)CNC(=O)Nc1cccc(C(F)(F)F)c1)C(=O)O` (configuration not stated): the Inhibition in the test on Plasmodium falciparum [1] is 97%; in the test with Plasmodium falciparum [2], 93%; in the test with HepG2 it was 1%.
Consider `Fc1ccc(C(OCC2CCCN(Cc3cccc4cccnc34)C2)c2ccc(F)cc2)cc1` (configuration not stated), for which the results for the Inhibition with Plasmodium falciparum [1], in the test with Plasmodium falciparum [2] and in the test on HepG2 were 98%, 97% and 21%, respectively.
Taken in the same sequence, the figures for `COCCOc1ccc(Nc2nccc(-c3c(-c4cccc(NC(=O)c5c(F)cccc5F)c4)nn4ccccc34)n2)cc1F` were 90%, 60% and 62%.
Take `O=C(Nc1cccc(C(F)(F)F)c1)NC1CCN(c2ccnc3ccccc23)C1.O=C(O)C(F)(F)F` (configuration not stated): the Inhibition in the test with Plasmodium falciparum [1] is listed as 100%; in the test on Plasmodium falciparum [2] it was 69%; in the test on HepG2, 23%.

For the origin of these results see ChEMBL document CHEMBL1157539, “Thousands of chemical starting points for antimalarial lead identification” (Nature, 2010).
